# A selection follows.
# aSyn UTR act: Activators via SNCA 5'UTR binding, MLPCN; alpha-synuclein 5'UTR reporter, activators screen; activity score, % (tested at 7.5 µM), hits read low; 7.1% of 300,000 active; AID 1814, 2009; in the data active = activity score below about -60%
# The depositor's hits bear a star.
SMILES,aSyn UTR act
COc1ccc(C(=O)Nc2cccc([N+](=O)[O-])c2)cc1Br,-85.0*
Cc1ccc(S(=O)(=O)C2(C(=O)Nc3ccc(C(C)C)cc3)CC2)cc1,-77.0*
Cc1cc(O)c(NC(=O)c2cc([N+](=O)[O-])ccc2Cl)cc1C,-106.4*
Nc1c(C(=O)Nc2ccc3c(c2)OCCO3)nnn1Cc1ccccc1Cl,-205.0*
COc1ccc(NC(=O)CSCc2ccccc2C)cc1,-90.3*
COCCCn1c(C(=O)N2CC(C)OC(C)C2)cc2c(=O)n3cccc(C)c3nc21 (stereo not drawn),-71.4*
COc1ccc(N=C2S/C(=C\c3ccc(N4CCOCC4)o3)C(=O)N2CCc2c[nH]c3ccccc23)cc1,-113.0*
C=CC[C@]12CC=CC(=O)[C@@]1(O)O[C@H](c1ccc(OC)c(OC)c1)[C@H]2C,-94.0*
CC1=NN(c2ccccc2)C(=O)/C1=C/c1c(O)n(-c2ccc(F)cc2)[nH]c1=O,-134.4*
COc1ccc(C2NN=C(c3ccc(C)cc3)S2)cc1OC (stereo not drawn),-144.3*
COc1ccc2oc(C(=O)NCCC(C)C)c(C)c2c1,-142.8*
CCC(=O)Nc1nc2ccccc2n1Cc1ccc(Cl)cc1,72.0
Cc1c(C(=O)Nc2cc(F)ccc2F)sc2nc3n(c(=O)c12)CCCCC3,-118.3*
Cc1ccc(-c2nc3ccccc3o2)cc1NC(=O)c1ccc2c(c1)OCO2,-150.8*
CC(/C=N\NC(=O)c1cc(C)oc1C)=C\c1ccccc1,-118.8*
CC/C(=N\Nc1nncc2ccccc12)c1ccc(F)cc1,-189.9*
CCC(=O)c1ccc(OCc2ccc(C(=O)OC)cc2)cc1,-73.0*
Cc1cc(/C=C2\SC(=S)NC2=O)c(C)n1-c1ccc(O)cc1,-67.6*
Cc1ccc(-c2nn(CC(=O)NCc3cc(-c4nn(C)c(=O)c5ccccc45)ccc3C)c(=O)c3ccccc23)cc1,113.5
CCc1nnc(NC(=O)/C=C/c2ccco2)s1,-501.0*
Cn1c(SCc2ccc(F)cc2)nnc1-c1cccs1,-107.7*
CCN(CC)c1ccc(C(=O)n2cnc3ccccc32)cc1,-127.9*
COc1cc(/C=C2\Oc3cc(O)ccc3C2=O)ccc1O,-194.5*
CC1(C)CN(c2ccc(N3CC(C)(C)C3=O)cc2)C1=O,-69.8*
Nc1nc(-c2ccccc2)cs1,-97.5*
SMILES,aSyn UTR act
NNC(=O)c1[nH]c2ccc(Cl)cc2c1-c1ccccc1,77.0
C=CCn1cccc(C(=O)Nc2ccc(OC)cc2)c1=O,-96.6*
O=C(NCC1CC1)c1ccc2c3n(nc2c1)-c1ccc(Cl)cc1CO3,-166.0*
CCOc1cc(CNc2ccc(N3CCCC3)cc2)cc(Cl)c1OC,-67.0*
COc1ccc(O)c(C(=O)C2c3ccccc3C(=O)N2c2ccc(C)cc2)c1 (stereo not drawn),-116.2*
O=[N+]([O-])c1cccc(/C=C/c2ccccn2)c1,-140.7*
CC(C)OCCCNC(=O)C(=O)N/N=C/c1ccc(OCc2ccccc2)cc1,-66.8*
COc1cccc(/C=C2\CCC(C3CCCC3)C2=O)c1 (stereo not drawn),-98.8*
COc1ccc(C(=O)COC(=O)c2cc(=O)[nH]c3ccccc23)c(OC)c1,-130.5*
O=C(Nc1cccnc1)c1ccc(CSc2ccccc2)cc1,-114.8*
N/C(=N\OC(=O)COc1cc(Cl)c(Cl)cc1Cl)c1ccncc1,-174.1*
Cc1ccc(-c2cc(C(=O)NC3=NCCS3)c3ccccc3n2)cc1C,-167.5*
O=C(Nc1nccs1)c1ccc(Br)o1,-102.3*
NNc1nc(Nc2ccccc2)nc(Nc2ccccc2)n1,-117.0*
Cc1nc2ncccn2c1-c1csc(Nc2ccc(O)cc2)n1,-66.7*
Cc1ccc(-c2cn3cccc(C)c3n2)cc1,-75.3*
Cc1nc(/N=C(\N)NC(=O)c2ccccc2)nc2ccccc12,-292.2*
Cc1cccc(NS(=O)(=O)c2ccc(-c3cnc(C4CC4)o3)cc2)c1C,99.7
O=C(c1ccccc1)c1cc2ccccc2o1,-149.1*
CC(=O)N(Cc1ccc(F)cc1)C1=C(NCCc2ccccc2)C(=O)c2ccccc2C1=O,69.6
O=C(N/N=C/c1ccccc1Cl)c1n[nH]c2c1CCCC2,83.5
CCn1c(C(=O)NC2CCC(C)CC2)cc2sccc21 (stereo not drawn),-87.3*
CCOC(=O)CC(NC(=O)c1cc2cccc(OC)c2oc1=O)c1ccc(OC)cc1 (stereo not drawn),-69.7*
Cc1cccc(-n2ncc3c(NCCCO)ncnc32)c1,-100.5*
CCC(C)N1C(=O)S/C(=C/c2ccc3c(c2)n(C)c(=O)n3C)C1=O (stereo not drawn),-68.6*
SMILES,aSyn UTR act
O=C(NC1CCCCC1)c1noc2c1CCCCC2,-90.2*
O=[N+]([O-])c1cccc(/C=C/c2ccncc2)c1,-65.5*
Cc1cc(N(C)/N=C/c2ccccc2)nc(-c2ccccc2O)n1,-118.8*
Cc1cc(C)c(C#N)c(SCC(=O)Nc2nonc2N)n1,-87.0*
CCOc1cccc(Nc2ccc([N+](=O)[O-])cn2)c1,-101.6*
COc1cccc(/C=N/NC(=O)c2c(-c3ccccc3)noc2C)c1O,58.2
Cc1ccc(N2C(=O)CC(Sc3nc(C)cc(C)n3)C2=O)cc1 (stereo not drawn),-62.7*
O=C1c2ccccc2C(=O)c2[nH]c(=O)[nH]c21,93.0
CC1(C)Cc2c(sc(NC(=O)c3ccco3)c2C(=O)O)CO1,-80.5*
O=C(CSc1nc2ccccc2[nH]1)Nc1nc(-c2ccc(Br)cc2)cs1,-76.4*
O=C(Nc1cc2c(cc1C(=O)O)OCCCO2)c1ccc(C(F)(F)F)cc1,-93.9*
Cc1ccccc1NC(=O)Nc1ccccn1,-110.7*
O=C(NCc1ccccc1F)c1ccc2c(c1)OCCO2,-79.9*
COc1cc(C(=O)Nc2ccc(N(C)C)cc2)cc(OC)c1OC,-98.9*
S=C(c1ccc(-c2ccccc2Cl)o1)N1CCOCC1,-137.0*
Cc1cc(NC(=O)c2cc3cccc([N+](=O)[O-])c3[nH]2)ccc1F,-92.5*
O=C(Oc1ccc(N2C(=O)CCC2=O)cc1)c1ccccc1Cl,59.2
O=C(NCCc1ccccc1)c1c[nH]c2c(F)cccc2c1=O,-93.5*
COCc1cc(=O)n2[nH]c(-c3cccc(Br)c3)cc2n1,-75.1*
CCC(=O)N1N=C(c2ccc(NS(C)(=O)=O)cc2)CC1c1ccc(N(C)C)cc1 (stereo not drawn),-101.9*
O=C(Nc1ccn(Cc2ccccc2F)n1)c1ccc(COc2ccc(Br)cc2)cc1,-68.5*
N#C/C(=C/c1ccc(N2CCCCCC2)o1)c1cccc(F)c1,-286.4*
COc1cccc(C(=O)Nc2cnn(C(C)C)c2)c1,-113.7*
O=C(Nc1ccc(N2CCCC2)cc1)c1cc2ccccc2o1,-131.1*
CCOc1ccc2cc(C#N)c(SCC(=O)N3CCOCC3)nc2c1,-94.2*
SMILES,aSyn UTR act
CCN(CC)CC(=O)Nc1scc2c1c(=O)oc1ccccc12,-124.4*
COc1cc(/C=N/Nc2nc3ccccc3s2)cc([N+](=O)[O-])c1O,-100.3*
COc1ccc(NC(=O)C(=O)c2cn(CC(=O)N3CCCC3)c3ccccc23)c(OC)c1,-86.1*
CC1CC(=O)c2cnc(Nc3ccccc3)nc2C1 (stereo not drawn),-133.6*
O=C(c1ccc(COc2ccc(Cl)cc2)cc1)N1CCCCC1,-85.5*
N/C(=N\OC(=O)/C=C/c1ccccc1)c1ccccn1,-99.4*
CCc1cccc(NC(=O)c2sc3nc4n(c(=O)c3c2C)CCC4)c1,-136.5*
O=C(Nc1ccccc1)c1ccc(-c2ccc(Br)cc2)o1,-92.7*
C/C(NC(=O)c1ccccc1F)=C1\C(=O)C[C@@H]2[C@H]1C2(C)C,-174.4*
O=C(CC1Sc2ccccc2NC1=O)c1ccc(Br)cc1 (stereo not drawn),-218.0*
COc1ccc(NC(=O)/C=C/c2ccccc2)c([N+](=O)[O-])c1,-175.7*
CC(C)(C)c1ccc(C(=O)NC(=S)N2CCOCC2)cc1,-101.9*
